The list is not random: actives were taken first. Their share in the collection is about 7.2%.
NPR1 antag: blocks ANP-stimulated signaling of human Npr1 receptor | P16066 | 76,000 compounds, 1.6% hits | Potency, µM (top dose mostly 46.3 µM), actives largely listed as inhibitors | AID 1347048 | HEK293 hNpr1 GloSensor cGMP, ANP-stimulated luminescence; calls by dose curve; also: nearly all actives have a fitted effect of over 60% in size
Target sequence (P16066 whole entry, looked up): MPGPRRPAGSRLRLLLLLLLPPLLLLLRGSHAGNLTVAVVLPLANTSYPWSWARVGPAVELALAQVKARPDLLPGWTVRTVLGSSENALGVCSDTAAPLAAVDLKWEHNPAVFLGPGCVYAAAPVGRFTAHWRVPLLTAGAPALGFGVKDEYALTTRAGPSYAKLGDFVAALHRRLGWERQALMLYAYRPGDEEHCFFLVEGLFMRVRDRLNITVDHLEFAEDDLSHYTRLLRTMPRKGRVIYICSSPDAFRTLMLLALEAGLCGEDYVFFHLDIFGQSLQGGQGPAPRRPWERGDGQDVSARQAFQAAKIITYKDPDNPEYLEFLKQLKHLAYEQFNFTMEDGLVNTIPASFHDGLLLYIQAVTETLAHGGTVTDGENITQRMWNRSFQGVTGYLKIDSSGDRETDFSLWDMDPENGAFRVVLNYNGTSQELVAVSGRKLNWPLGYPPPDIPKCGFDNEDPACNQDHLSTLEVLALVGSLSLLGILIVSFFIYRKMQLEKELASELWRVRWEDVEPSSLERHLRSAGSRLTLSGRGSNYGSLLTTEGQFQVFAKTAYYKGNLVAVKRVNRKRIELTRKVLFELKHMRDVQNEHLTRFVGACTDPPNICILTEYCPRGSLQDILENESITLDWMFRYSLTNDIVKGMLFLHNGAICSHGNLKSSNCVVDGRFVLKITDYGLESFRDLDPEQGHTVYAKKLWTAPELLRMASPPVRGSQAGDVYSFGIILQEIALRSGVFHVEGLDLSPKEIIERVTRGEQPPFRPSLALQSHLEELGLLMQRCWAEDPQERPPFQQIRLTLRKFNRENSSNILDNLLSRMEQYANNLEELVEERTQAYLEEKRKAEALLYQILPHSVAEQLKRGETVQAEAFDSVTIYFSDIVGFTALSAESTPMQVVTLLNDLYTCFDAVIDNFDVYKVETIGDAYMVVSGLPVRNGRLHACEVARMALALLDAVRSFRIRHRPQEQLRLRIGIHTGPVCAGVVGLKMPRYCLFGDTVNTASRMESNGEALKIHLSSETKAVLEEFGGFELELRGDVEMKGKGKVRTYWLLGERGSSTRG
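HEK293 cells stably expressing human Npr1 and cGMP GloSensor pGS-40F, loaded 2 h with 2% GloSensor reagent, given compound 30 min at room temperature. Luminescence read before and 20 min after 0.1 nM hNppA.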
SNCA expr inh: inhibitors of alpha-synuclein (SNCA) gene expression. HEK-293 SNCA-luciferase knock-in, luminescence, 24 h. Potency, µM (series often up to 57.2 µM), actives largely listed as inhibitors. 140,000 compounds, 0.17% hits; also: nearly all actives have a fitted effect of over 45% in size
HEK293 viab: reduces viability of HEK-293 SNCA reporter cells; HEK-293-SNCA-luc viability, GF-AFC fluorescence, 24 h; Potency, µM (titrated, usually from 57.1 µM), hits mostly cytotoxic; 150,000 compounds, 0.12% hits; AID 1671193; also: nearly all actives have a fitted effect of over 30% in size
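HEK-293-SNCA-luc cells (1500/well) plated 24 h, then exposed 24 h to a dilution series; GF-AFC added 30 min at 37C, fluorescence 405/540 nm; normalised to medium-only and DMSO wells, Hill fit.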
NIH3T3 tox: cytotoxic compounds in NIH 3T3 cells; NIH 3T3 viability, CellTiter-Glo ATP luminescence, 48-72 h; Potency, µM (top dose mostly 96.7 µM), hits mostly inhibitors; 94,000 compounds, 4.3% hits; also: nearly all actives have a fitted effect of over 55% in size
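Mouse fibroblast NIH 3T3 cells, 400 per well, received compound via pintool and were incubated for 48 or 72 hr prior to CellTiter-Glo ATP luminescence measurement.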
FLuc inh: blocks purified firefly luciferase enzyme activity; AID 1347043; purified P. pyralis luciferase, luminescence, biochemical; 76,000 compounds, 2.5% hits; Potency, µM (series often up to 115 µM), usual class: inhibitors; P08659; also: nearly all actives have a fitted effect of over 65% in size
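Purified P. pyralis luciferase (10nM final) in 50mM Tris acetate pH 7.5, 10mM Mg acetate, 0.01% Tween-20, 0.05% BSA with 10uM D-luciferin and 10uM ATP. Compounds titrated qHTS. Luminescence imaged on CCD.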
HEK cytotox: cytotoxic compounds in HEK 293 cells | Potency, µM (series often up to 115 µM), usual class: inhibitors | 94,000 compounds, 6.6% hits | HEK 293 viability, ATP luminescence (CellTiter-Glo), 48-72 h; also: nearly all actives have a fitted effect of over 60% in size
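Cytotoxicity was scored by loss of ATP-coupled luminescence (CellTiter-Glo) in HEK 293 cells. Compound treatment ran 48 or 72 hr at 37 degree Celsius, 5% CO2, 95% humidity.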
Hits are given with their value; [ ] = dose if it differs, or a comment. Unless noted, calls follow the shape of the dose curve; as a rule, active = well fitted curve in the direction sought with a large enough effect; inconclusive = small, poorly fitted or top-dose-only effect, or another doubt; inactive = no such curve, though single readings can be large; an effect the other way counts as inactive or inconclusive.

For CN1CCN(c2ccc(-c3nccc4c(=O)cc(N(C)C5CCOCC5)oc34)cn2)CC1 the results were NPR1 antag inactive, SNCA expr inh inactive, HEK293 viab inactive, NIH3T3 tox 89µM, FLuc inh inactive and HEK cytotox inactive.
For COc1cccc(-c2cc3c(=O)n(CCNC(=O)C4CCCCC4)ccn3n2)c1 the results were NPR1 antag inconclusive, SNCA expr inh inactive, HEK293 viab inactive, NIH3T3 tox inactive, FLuc inh inconclusive and HEK cytotox inconclusive.
Screening O=C(Nc1ccccc1)O[C@@H]1CO[C@H]2[C@@H]1OC[C@@H]2NCc1ccccc1 returned NPR1 antag inactive, SNCA expr inh inactive, HEK293 viab inactive, NIH3T3 tox inconclusive, FLuc inh inactive and HEK cytotox inconclusive.
For CCN1c2cc(C(=O)Nc3cccc(SC)c3)ccc2C(=O)N2CCCCC21 (configuration not stated) the results were NPR1 antag inactive, SNCA expr inh inactive, HEK293 viab inactive[12.5 µM], NIH3T3 tox inconclusive, FLuc inh inactive and HEK cytotox 22µM.
`O=C(NC1CCCC1)C1CCCN(Cc2cccc(-c3cccs3)c2)C1` (configuration not stated) gave SNCA expr inh inconclusive, HEK293 viab inactive, NIH3T3 tox inconclusive and HEK cytotox 45µM.
COc1cc(OC)cc(C(=O)N2CCC(n3cc(-c4nc(-c5ccccc5)no4)nn3)C2)c1 (configuration not stated) was read as NPR1 antag inactive, SNCA expr inh inactive, HEK293 viab inactive, NIH3T3 tox inconclusive, FLuc inh inconclusive and HEK cytotox inconclusive.
For Cn1ccnc1CN1CCOc2cc([S+](=O)([O-])Nc3ccccc3)ccc2C1 the results were NPR1 antag inactive, SNCA expr inh inactive, HEK293 viab inactive, NIH3T3 tox inactive, FLuc inh inactive and HEK cytotox 112µM.
`CCOCCNC(=O)C1CCCN1Cc1cccc(-c2ccc(C)c(Cl)c2)c1` (configuration not stated) gave NIH3T3 tox 14.1µM and HEK cytotox inconclusive.
COc1ccccc1CN1Cc2cc(NC(=O)Cc3ccc(F)cc3)ccc2OC(C)C1=O (configuration not stated) was read as NPR1 antag inactive, SNCA expr inh inconclusive, HEK293 viab inactive, NIH3T3 tox inconclusive, FLuc inh inactive and HEK cytotox inconclusive.
For CC(c1ccccc1)N1CCN(c2cccc(CN(C)[S+](C)(=O)[O-])c2F)CC1 (configuration not stated) the results were NIH3T3 tox inconclusive and HEK cytotox 79µM.
O=C(Cn1ccn2nc(-c3ccccc3)c(CO)c2c1=O)Nc1ccc(F)cc1F was read as NPR1 antag inactive, SNCA expr inh inactive, HEK293 viab inactive, NIH3T3 tox inactive, FLuc inh inactive and HEK cytotox inconclusive.
O=C(NC1CCN(c2ccc3nnc(-c4ccccc4)n3n2)CC1)c1ccccc1 was read as NIH3T3 tox inactive and HEK cytotox inconclusive.
`COc1ccccc1-c1cnc(NCc2ccccc2)c2c1CCO2` gave NPR1 antag inactive, SNCA expr inh inactive, HEK293 viab inactive, NIH3T3 tox 25µM, FLuc inh inactive and HEK cytotox inconclusive.
For COc1ccc(-c2ccnc(N[C@H]3CO[C@H]4[C@@H]3OC[C@@H]4NC(=O)c3ccc4c(c3)OCO4)n2)cc1 the results were NPR1 antag inconclusive, SNCA expr inh inconclusive, HEK293 viab inconclusive, NIH3T3 tox inconclusive, FLuc inh inactive and HEK cytotox 31.6µM.
Cc1nnc(-c2cc(-c3cnn(C)c3)ccn2)n1C1CCCCC1 was read as NPR1 antag inactive, SNCA expr inh inactive, HEK293 viab inactive, NIH3T3 tox inconclusive, FLuc inh inactive and HEK cytotox inactive.
For CCCNC(=O)C1N(c2ccc(OC)cc2)C(=O)C12CCCCC2 (configuration not stated) the results were NPR1 antag inactive, SNCA expr inh inactive, HEK293 viab inactive, NIH3T3 tox inactive, FLuc inh inactive and HEK cytotox inactive.
CN1CCN(C(=O)C2CCc3nc(N4CCN(C(=O)C5CCC5)CC4)sc3C2)CC1 (configuration not stated) was read as NPR1 antag inactive, SNCA expr inh inactive, HEK293 viab inactive, NIH3T3 tox inactive, FLuc inh inactive and HEK cytotox inactive.
Screening O=C(c1cccc(Cl)c1)N1CCN(c2cc(-c3ccccc3)[nH]n2)CC1 returned NPR1 antag inactive, SNCA expr inh inactive, HEK293 viab inactive, NIH3T3 tox inconclusive, FLuc inh inactive and HEK cytotox 45µM.
`CN(Cc1ccccc1)C(=O)C[C@@H]1c2nc(NC(=O)c3ccc(F)cc3)sc2C[C@@H]2[C@](C)(CO)[C@H](O)CC[C@]21C` gave NPR1 antag inactive, SNCA expr inh inactive, HEK293 viab inactive, NIH3T3 tox 25.1µM, FLuc inh inactive and HEK cytotox inconclusive.
`Cc1cc(C)cc(-c2ccc(CN3CCCC3C(=O)NCCCc3ccccc3)cc2)c1` (configuration not stated) gave SNCA expr inh inactive, HEK293 viab inactive, NIH3T3 tox inconclusive and HEK cytotox inconclusive.
Screening CCN1C(=O)CCN(S(C)(=O)=O)CC12CCOCC2 returned NPR1 antag inactive, SNCA expr inh inactive, HEK293 viab inactive, NIH3T3 tox inactive, FLuc inh inactive and HEK cytotox inactive.
CS(=O)(=O)N1CCC(OC2CCN(C(=O)Nc3c(F)cccc3F)CC2)CC1 was read as NPR1 antag inactive, SNCA expr inh inactive, HEK293 viab inactive, NIH3T3 tox inactive, FLuc inh inactive and HEK cytotox inactive.
For Cc1ccc(-c2cccc(CN3CCCC3C(=O)N3CCCCC3)c2)cc1Cl (configuration not stated) the results were NIH3T3 tox 32µM and HEK cytotox 32µM.
`Cc1ccc(Nc2ccnc(N3CCC(C(=O)NCC4CC4)CC3)n2)cc1` gave SNCA expr inh inactive, HEK293 viab inactive[12.5 µM], NIH3T3 tox 31.6µM and HEK cytotox inconclusive.
O=C(c1n[nH]c2ccccc12)N1CCc2c(nc3cc(-c4ccccc4Cl)[nH]n3c2=O)C1 was read as NPR1 antag inactive, SNCA expr inh inactive, HEK293 viab inactive, NIH3T3 tox inactive, FLuc inh inactive and HEK cytotox inactive.
Cc1cccc(CC(=O)N2CCCCCC2c2nnc(-c3ccccc3)o2)c1 (configuration not stated) was read as NPR1 antag inactive, SNCA expr inh inactive, HEK293 viab inactive, NIH3T3 tox inconclusive, FLuc inh inactive and HEK cytotox 79µM.
`Cc1csc(NC(=O)c2nc(C(O)c3ccccc3)oc2C)n1` (configuration not stated) gave NPR1 antag inconclusive, SNCA expr inh inconclusive, HEK293 viab inactive, NIH3T3 tox 79µM, FLuc inh inactive and HEK cytotox inconclusive.

Screening results deposited in PubChem BioAssay by National Center for Advancing Translational Sciences (NCATS).
